VDR inhibitor: inhibitors of human vitamin D receptor. VDR-SRC2-3 peptide fluorescence polarization, 2 h. Potency, µM, for the others: max response, negative = inhibition, actives largely listed as inhibitors. hit rate 0.93% among 400,000. AID 504847
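Compounds are added to VDR with labelled SRC2-3 coactivator peptide and held 2 h at room temperature. Inhibition of the VDR–peptide interaction is then read as a change in fluorescence polarization.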
TrxR1 inh: rat TrxR1 inhibition; O89049; recombinant rTrxR1, NADPH fluorescence consumption, selenite substrate; Potency, µM (top dose mostly 114 µM), for the others: at the highest dose activity change, negative = inhibition, actives largely listed as inhibitors; hit rate 1% among 390,000; AID 588453; further: nearly all actives have a fitted effect of over 65% in size
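Rat TrxR1 (90 nM in the dispensed reagent) was pre-reduced with 400 uM NADPH for 5 min at room temperature, then incubated with compound for 15 min. After 400 uM selenite was added, NADPH fluorescence (Ex 340/Em 450 nm) was followed for 8 min.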
mIDH1 inhibitor: blocks human mutant IDH1 R132H enzyme; O75874; IDH1-R132H enzyme, NADPH consumption, diaphorase/resazurin fluorescence; Potency, µM (series often up to 76.6 µM), for inactives: top-dose activity change, negative = inhibition, actives largely listed as inhibitors; hit rate 0.093% among 390,000; AID 602179; further: nearly all actives have a fitted effect of over 65% in size
Target sequence (O75874 whole entry R132H, stated change not applied): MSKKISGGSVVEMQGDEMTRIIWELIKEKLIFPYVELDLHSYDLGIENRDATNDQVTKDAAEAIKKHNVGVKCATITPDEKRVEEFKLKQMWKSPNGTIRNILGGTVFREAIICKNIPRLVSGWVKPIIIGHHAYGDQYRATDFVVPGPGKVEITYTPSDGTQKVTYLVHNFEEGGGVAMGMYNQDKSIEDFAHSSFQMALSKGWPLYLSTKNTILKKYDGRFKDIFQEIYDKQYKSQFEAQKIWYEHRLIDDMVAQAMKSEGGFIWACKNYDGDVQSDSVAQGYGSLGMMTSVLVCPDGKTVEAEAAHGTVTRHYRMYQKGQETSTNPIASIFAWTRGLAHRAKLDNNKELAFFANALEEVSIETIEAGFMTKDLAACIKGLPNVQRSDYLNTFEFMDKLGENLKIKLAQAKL
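IDH1-R132H (0.5 ug/mL dispensed) in pH 7.5 Tris buffer was preincubated 30 min with compound, then given a substrate mix of 0.016 mM NADPH and 2 mM alpha-KG for 80 min at room temperature; remaining NADPH was read by diaphorase/resazurin fluorescence.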
TrxR1 substrate: is turned over as a substrate by rat TrxR1; O89049; purified TrxR1 substrate turnover, NADPH consumption readout; Potency, µM (titrated, usually from 114 µM), without a hit: at the top dose activity change, negative = substrate turnover; hit rate 0.01% among 390,000; AID 588456; further: nearly all actives have a fitted effect of over 50% in size
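Rat TrxR1, dispensed at 90 nM, was prereduced with 400 uM NADPH (final) for 5 min at ~22 deg C, then incubated with compound 15 min before 400 uM selenite. A first-read NADPH fluorescence drop versus no-compound background flagged substrates.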
PLK1 PBD block: blocks phosphopeptide binding to human PLK1 polo-box domain; Plk1 PBD binding of FITC phosphopeptide, fluorescence polarization; P53350; AID 720504; Potency, µM, inactives show max response, negative = inhibition, hits mostly inhibitors; hit rate 2.8% among 360,000; further: series mostly up to about 57 µM; nearly all actives have a fitted effect of over 65% in size
Sfp PPTase inh: Sfp phosphopantetheinyl transferase inhibition | Q9F4F7 | Biochemical Sfp PPTase activity, qHTS | Potency, µM, without a hit: largest response in the series, negative = inhibition, actives largely listed as inhibitors | hit rate 3.5% among 310,000 | AID 1490;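 further: the enzyme is Sfp with the accession as filed and its product quenches rhodamine fluorescence; 0% = enzyme reaction without inhibitor and -100% = no enzyme wells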
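Fluorescence-quenching assay with 15 nM Sfp, 5 uM rhodamine-CoA and 12.5 uM BHQ-2-labelled ybbR peptide in pH 7.6 Hepes/MgCl2 buffer. Enzyme was pre-incubated with compound for 15 min at room temperature. Rate was taken from the 30-min fluorescence change (525/598 nm).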
TbPYK inh: confirmation of Trypanosoma brucei pyruvate kinase inhibitors. AID 720569. Potency, µM (titrated, usually from 76.9 µM), inactives show at the highest dose activity change, negative = inhibition, most hits filed as inhibitors. shares compounds with PLK1 PBD block. hit rate 67% among 890. recombinant TbPYK, Kinase-Glo ATP luminescence; further: nearly all actives have a fitted effect of over 70% in size
TbPYK orthogonal: TbPYK inhibition, orthogonal confirmation. hit rate 62% among 890. recombinant TbPYK, ADP-Glo luminescence, 60 min. AID 720584. Potency, µM (doses to about 76.9 µM), inactives show top-dose activity change, negative = inhibition, most hits filed as inhibitors. shares compounds with PLK1 PBD block; further: nearly all actives have a fitted effect of over 75% in size
Numbers without * were called inactive; [ ] = dose if it differs, or a comment. Sampled rows, rich in hits. Any-hit rate of the full collection: about 5.2%. The call rests on the fitted dose curve; in most records, active means well fitted curve in the direction sought with a large enough effect; inconclusive means small, poorly fitted or top-dose-only effect, or another doubt; inactive means no such curve, though single readings can be large; an effect the other way counts as inactive or inconclusive. Unless noted, on the % scale 0 is the no-effect control and ±100 the full control effect; potency means the concentration at half of the fitted maximal effect.

Oc1[nH]c(=S)sc1C=C1N=c2ccccc2=N1 was read as VDR inhibitor -6%, TrxR1 inh -12%[57.1 µM], mIDH1 inhibitor 17%, TrxR1 substrate -7%[57.1 µM], PLK1 PBD block -4%, Sfp PPTase inh 3%, TbPYK inh 22µM* and TbPYK orthogonal inconclusive.
`OCCN(CCO)c1ccc2ccccc2c1` gave VDR inhibitor -3%, TrxR1 inh inconclusive, mIDH1 inhibitor -8%, TrxR1 substrate 144%, PLK1 PBD block -2% and Sfp PPTase inh -29%.
`COc1ccc(N2C(=O)/C(=C/c3cccs3)NC2=S)cc1` gave VDR inhibitor inconclusive, TrxR1 inh -21%, mIDH1 inhibitor 0%, TrxR1 substrate -9%, PLK1 PBD block 2.7µM*, Sfp PPTase inh 10µM*, TbPYK inh 8.9µM* and TbPYK orthogonal 13µM*.
Screening CCCCCCN1C[C@@H](n2cc(C3CC3)nn2)[C@H](O)C[C@@H]1c1ccc(OC)cc1 returned mIDH1 inhibitor 2% and PLK1 PBD block -2%.
`Cc1ccc(N2C(=O)CSCC2=O)cc1` gave VDR inhibitor -2%, TrxR1 inh -6%, mIDH1 inhibitor 3%, TrxR1 substrate -4%, PLK1 PBD block -5% and Sfp PPTase inh 4%.
`CCCCNC(=O)C1(C)CCN1C(=O)c1ccc2c(c1)CCO2` (stereo not drawn) gave PLK1 PBD block -11%.
`COc1ccc(OC)c(C2c3c(oc4ccc(C)cc4c3=O)C(=O)N2CCCN(C)C)c1` (stereo not drawn) gave VDR inhibitor -1%, TrxR1 inh 5%[57.1 µM], mIDH1 inhibitor -16% and TrxR1 substrate 0%[57.1 µM].
Screening Cc1ccc(S(=O)(=O)N2CCCC(C(=O)NCCc3ccc(Cl)cc3)C2)cc1 (stereo not drawn) returned mIDH1 inhibitor -1% and PLK1 PBD block -5%.
For COc1cc(/C=C2\SC(c3ccc(C)cc3)=NC2=O)cc(OC)c1O the results were VDR inhibitor inconclusive, TrxR1 inh 5%[57.1 µM], mIDH1 inhibitor 7%, TrxR1 substrate 6%[57.1 µM], PLK1 PBD block -19%, Sfp PPTase inh 11µM*, TbPYK inh 35µM* and TbPYK orthogonal inconclusive.
Screening COc1ccc(-c2c(C3C4C=CCC(C)C4C(=O)N3Cc3ccccc3)ccc3ccccc23)cc1OC (stereo not drawn) returned VDR inhibitor -12%, TrxR1 inh 3%, TrxR1 substrate -8% and Sfp PPTase inh -5%.
For Cc1ccc(C(=O)OCC(=O)NC(=O)c2cccn2C)cc1 the results were VDR inhibitor -2%, TrxR1 inh 4%[57.1 µM], mIDH1 inhibitor 7%, TrxR1 substrate 4%[57.1 µM], PLK1 PBD block -6% and Sfp PPTase inh 11%.
`C=CCN1C(=O)/C(=c2\sc3nc(=O)c(Cc4ccc(OC)c(OC)c4)nn3c2=O)c2ccccc21` gave VDR inhibitor 40µM*, TrxR1 inh inconclusive, mIDH1 inhibitor 0%, TrxR1 substrate -8%, PLK1 PBD block 11µM*, Sfp PPTase inh 16µM*, TbPYK inh inconclusive and TbPYK orthogonal 35µM*.
`CC(=O)Cn1cnc2c(sc3nc(C)cc(C)c32)c1=O` gave VDR inhibitor 11%, TrxR1 inh 0%, mIDH1 inhibitor 7%, TrxR1 substrate -4%, PLK1 PBD block -7% and Sfp PPTase inh 9%.
For O=C(c1ccc(-c2ccccc2Cl)o1)N1CCC1 the results were VDR inhibitor -10%, TrxR1 inh 0%[57.1 µM], mIDH1 inhibitor -2%, TrxR1 substrate -2%[57.1 µM] and PLK1 PBD block 5%.
CC(=O)N1CC[n+]2c(-c3ccc(Cl)cc3)csc21 was read as VDR inhibitor 20µM*, TrxR1 inh 32%, mIDH1 inhibitor 2%, TrxR1 substrate -15%, PLK1 PBD block 6µM*, Sfp PPTase inh inconclusive, TbPYK inh 16µM* and TbPYK orthogonal 7.1µM*.
`Cc1ccc(S(=O)(=O)N2[C@@H](c3ccc(Cl)cc3)C(C(=O)O)=CC[C@H]2c2ccc(Cl)cc2)cc1` gave VDR inhibitor -23%, TrxR1 inh 8%[57.1 µM], mIDH1 inhibitor -2%, TrxR1 substrate 3% and PLK1 PBD block inconclusive.
NC(Cc1ccc(O)c(O)c1)C(=O)O (stereo not drawn) was read as Sfp PPTase inh -81%.
C=C(CN(C)C)C(=O)c1cc(C)ccc1C was read as VDR inhibitor 45µM*, TrxR1 inh 1.8µM*, mIDH1 inhibitor 2%, TrxR1 substrate 9%[57.1 µM], PLK1 PBD block 2.7µM*, TbPYK inh 5.6µM* and TbPYK orthogonal 16µM*.
For CCN1C(=O)/C(=C/C=C2/Sc3ccc4ccccc4c3N2CCO)SC1=S the results were VDR inhibitor 3%, TrxR1 inh 0%[57.1 µM], mIDH1 inhibitor -4%, TrxR1 substrate 3%[57.1 µM], PLK1 PBD block -9%, Sfp PPTase inh 50µM*, TbPYK inh 16µM* and TbPYK orthogonal inconclusive.
`O=C(c1ccc2ncsc2c1)N1CCCCC1` gave VDR inhibitor -10%, TrxR1 inh -7%, mIDH1 inhibitor 12%, TrxR1 substrate -3%, PLK1 PBD block 1%, Sfp PPTase inh -22%, TbPYK inh inconclusive and TbPYK orthogonal inconclusive.
Cc1ccc(S(=O)(=O)N2CCc3nc(-c4ccccc4)c4c(c3C2)CO[C@@H](C)C4)cc1 was read as Sfp PPTase inh -5%.
Cc1ccc2oc(C(=O)N(C)Cc3ccc(C)o3)c(C)c2c1 was read as VDR inhibitor inconclusive, TrxR1 inh 7.1µM*, mIDH1 inhibitor 6%, TrxR1 substrate -5%, PLK1 PBD block inconclusive, Sfp PPTase inh 10µM*, TbPYK inh 16µM* and TbPYK orthogonal 28µM*.
Screening O=C(CSc1ccc(-c2ccco2)nn1)c1ccc(F)cc1 returned VDR inhibitor inconclusive, TrxR1 inh 8.9µM*, mIDH1 inhibitor 9%, TrxR1 substrate -4%, PLK1 PBD block inconclusive, Sfp PPTase inh 32µM*, TbPYK inh 25µM* and TbPYK orthogonal 32µM*.
